Source: PubChem BioAssay
HT1080-NT tox = qHTS for induction of synthetic lethality in tumor cells producing 2HG: qHTS for the HT-1080-NT fibrosarcoma cell line | Potency, µM (doses to about 46.1 µM), for inactives: at the highest dose activity, negative = less viability, usual class: cytotoxic | AID 686970, 2013 | 1.6% of 360,000 active | HT-1080-NT fibrosarcoma viability, CellTiter-Glo ATP luminescence, 48 h;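 further: NT is the 2HG producing partner of a matched IDH1 knockdown line; potency means the concentration at half of the fitted maximal effect; 0% = DMSO-treated cells and -100% = media-only wells without cells; nearly all actives have a fitted effect of over 55% in size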
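Luminescent CellTiter-Glo readout after 48 hours of compound exposure at 37 degrees C defined viability of HT-1080-NT cells. Activity was normalized to DMSO wells and cell-free media wells; concentration-response curves were fitted and assigned curve classes.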
HT1080 IDH1KD tx = qHTS for induction of synthetic lethality in tumor cells producing 2HG: qHTS for the HT-1080-IDH1KD cell line; 2% of 360,000 active; HT-1080 IDH1 knockdown viability, ATP luminescence, 48 h; Potency, µM (highest dose often 46.1 µM), inactives show top-dose activity, negative = toxicity, actives largely listed as cytotoxic;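 further: potency means the concentration at half of the fitted maximal effect; 0% = DMSO wells and -100% = cell-free medium wells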
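Knockdown cells (IDH1KD HT-1080) received compounds 2 h after plating at 750 cells/well and were kept 48 h at 37 °C in 5% FBS RPMI. A CellTiter-Glo luminescence read gave % activity for curve fitting.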
ELG1 DNA repair = qHTS screen for small molecules that inhibit ELG1-dependent DNA repair in human embryonic kidney (HEK293T) cells expressing luciferase-tagged ELG1; HEK293T ELG1-luciferase reporter, luminescence, 16 h; DNA damage induced by 5-fluorouridine; Potency, µM (top dose mostly 46.1 µM), for the others: at the top dose activity change, negative = inhibition, actives largely listed as inhibitors; 2.3% of 330,000 active; further: potency means the concentration at half of the fitted maximal effect; nearly all actives have a fitted effect of over 55% in size
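HEK293T cells expressing luciferase-tagged ELG1 (2,000/well) received 5-Fluorouridine plus compound or DMSO for 16 hr at 37 °C. Luciferase was read by ONE-Glo luminescence after 30 min at room temperature.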
TDP1 cell CPT = qHTS for Inhibitors of human tyrosyl-DNA phosphodiesterase 1 (TDP1): qHTS in cells in presence of CPT; chicken DT40 Tdp1-/-;hTDP1 cells + 20 nM CPT, ATP luminescence, 48 h; Potency, µM (titrated, usually from 46.2 µM), inactives show top-dose activity change, negative = growth inhibition, actives largely listed as inhibitors; 12% of 420,000 active; further: potency means the concentration at half of the fitted maximal effect; nearly all actives have a fitted effect of over 55% in size
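Chicken DT40 Tdp1-/- cells complemented with human TDP1, 400 cells/well, exposed to compounds plus 20 nM camptothecin for at least 48 h at 37 C; viability read as ATP content by CellTiter-Glo luminescence.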
IL-1B inflam inh = qHTS for Inhibitors of Inflammasome Signaling: IL-1-beta AlphaLISA Primary Screen. THP-1 LPS/ATP IL-1B secretion, AlphaLISA, 16 h; hits give low values. 4.7% of 360,000 active. activity change, % at 57.5 µM; in the data active means activity change below about -50%; inconclusive means mostly about -30% to -49%
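THP-1 cells pretreated 1 hr with compounds (up to 57.5 uM final), then stimulated with LPS (250 ng/mL final) plus ATP (1.25 mM final); secreted IL-1B measured by AlphaLISA after 16 hr, decreased signal indicating inhibition.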
DT40 TDP1 no CPT = qHTS for Inhibitors of human tyrosyl-DNA phosphodiesterase 1 (TDP1): qHTS in cells in absence of CPT. DT40 Tdp1-/- hTDP1 cells, no CPT, ATP luminescence, 48 h. Potency, µM (top dose mostly 46.2 µM), without a hit: at the top dose activity change, negative = growth inhibition, most hits filed as inhibitors. 15% of 420,000 active. AID 686978, 2013; further: potency means the concentration at half of the fitted maximal effect; nearly all actives have a fitted effect of over 55% in size
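No-CPT arm: Tdp1-/-;hTDP1 DT40 cells (400/well) plus compounds, incubated ≥48 hr at 37 °C. Readout CellTiter-Glo luminescence.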
Numbers without * were called inactive; ? = inconclusive; nt = not tested or not shown; [ ] = remark or other dose. In the library only some 19% were active in any assay of this set; here they are far more common. Unless noted, the call rests on the fitted dose curve; in most records, active means well fitted curve in the direction sought with a large enough effect; inconclusive means small, poorly fitted or top-dose-only effect, or another doubt; inactive means no such curve, though single readings can be large; an effect the other way counts as inactive or inconclusive. Unless noted, on the % scale 0 is the no-effect control and ±100 the full control effect.

SMILES	HT1080-NT tox	HT1080 IDH1KD tx	ELG1 DNA repair	TDP1 cell CPT	IL-1B inflam inh	DT40 TDP1 no CPT
CCCCNc1c(-c2cccc(SC(C)CC)c2)nc2ccc(Cl)cn12 (stereo not given)	0%	-13%	-25%	16µM*	-2	15µM*
COc1ccc(CNC(=O)c2nn(-c3ccccc3)cc2OC)cc1	1%	-2%	-9%	2%	?	?
CC1=NN(C(=O)c2ccncc2)C(=O)C1N=Nc1ccc2ccccc2c1 (stereo not given)	1%	-12%	nt	?	3	?
CCOC(=O)c1cnc(SC)nc1Oc1cccc(NC(=O)c2cccc(Cl)c2Cl)c1	15%	9%	-4%	?	-12	?
Cc1cc(/C=N/n2c(COc3ccccc3C)nc3ccccc3c2=O)c(O)c([N+](=O)[O-])c1	?	?	3%	18µM*	326	13µM*
CC(C)c1nc(SCC(=O)NC2CCCCC2)c2ccccc2n1	11%	7%	-1%	0%	-7	?
Cc1cc2cc(CN(Cc3ccco3)C(=O)NCc3ccccc3)c(=O)[nH]c2cc1C	17%	13%	?	2%	14	12%
COc1ccc(CNC(=O)c2cccc(NC(=O)CC3SC(N4CCCCC4)=NC3=O)c2)cc1 (stereo not given)	-2%	28%	-27%	-16%	-5	-24%
CC(C)(C)C(=O)N1CCC2CC1c1cc(-c3ccc4c(c3)OCO4)ccc12 (stereo not given)	?	?	nt	?	-28	23µM*
COc1ccc(CCNc2nc(-c3ccc(F)cc3)c(CC(=O)O)s2)cc1OC	-3%	1%	-1%	15µM*	4	26µM*
CC(Nc1c([N+](=O)[O-])c(=O)oc2ccccc12)C(Cl)c1ccccc1 (stereo not given)	?	?	-13%	?	-67*	23µM*
COc1ccccc1CNc1cc(-c2ccc(C(=O)N(C)C)cc2)ncn1	nt	nt	nt	1%	nt	-9%
CCOC(=O)c1sc2nc(N3CCOCC3)c3c(c2c1N)CC(C(C)C)OC3 (stereo not given)	7%	11%	?	8.2µM*	-6	-13%
Cc1ccc2nc3c(nc2c1C)C(O)=C3O	16%	16%	?	15µM*	nt	?
CCCNC(=O)c1cc(S(=O)(=O)N2CCCCC2)ccc1N1CCOCC1	-1%	-2%	-3%	-11%	7	-4%
CCNC(=O)C1(C)CCCN(C(=O)c2ccc3c(c2)C(C)(C)CCC3(C)C)C1 (stereo not given)	-7%	?	nt	5.8µM*	41	6.5µM*
CCCCn1c(N)c(N(CC)C(=O)c2c(C)noc2C)c(=O)[nH]c1=O	2%	-3%	16%	6%	1	2%
CC(C)NC(=O)N1CC2(CCN(C(=O)c3ccco3)CC2)C1	nt	nt	nt	10%	nt	11%
CCOc1cc(CNC(=O)c2ccc3nc(C(C)C)oc3c2)cc(OCC)c1OCC	nt	nt	nt	23µM*	nt	18µM*
Cc1ccc(NC(=O)CSc2nc3ccccc3c3nc(CCn4c(C)nc5ccccc54)nn23)cc1F	nt	nt	nt	8.2µM*	nt	9.2µM*
CC(=O)NC(c1ccccc1)c1nc(-c2cccs2)cs1 (stereo not given)	7%	-4%	nt	-20%	-17	?
CC(=O)Nc1cccc(NC(=O)Nc2cccc(Cl)c2C)c1	-10%	-4%	2%	-7%	1	-23%
CC(C)Cc1nnc(NC(=O)c2cc([N+](=O)[O-])ccc2N2CCOCC2)s1	5%	19%	-5%	5%	2	-26%
Cc1nc2ccccc2n1CCc1nc2c3ccccc3nc(SCC#N)n2n1	nt	nt	4%	nt	nt	nt
Cc1ccc(-n2nc(C)c3c(C(=O)NCc4ccccc4)cc(C4CC4)nc32)cc1	nt	nt	nt	-18%	nt	-21%
SMILES	HT1080-NT tox	HT1080 IDH1KD tx	ELG1 DNA repair	TDP1 cell CPT	IL-1B inflam inh	DT40 TDP1 no CPT
Cc1[nH]n(-c2ccccc2)c(=O)c1/C=N/N1CCOCC1	-7%	-17%	0%	-14%	13	-1%
COC(=O)c1ccc2nc(C)cc(Nc3cccc(Cl)c3C)c2c1	nt	nt	nt	12µM*	nt	13µM*
COC(=O)C1CCN(C(=O)COc2ccc(S(=O)(=O)N3CCOCC3)cc2Cl)CC1	14%	16%	3%	-9%	-6	-4%
Cc1cccc2cc(CN(CC3CCCO3)C(=O)c3cccc(F)c3)c(N(C)C)nc12 (stereo not given)	nt	nt	nt	3%[9.04 µM]	nt	-5%
O=c1c2ccccc2nc(COc2ccccc2)n1/N=C/c1cc([N+](=O)[O-])ccc1O	-25%	-28%	-21%	6.5µM*	46	13µM*
O=C(O)c1ccccc1-c1ccccc1C(=O)NCc1ccccc1Cl	2%	-3%	5%	-7%	22	26%
O=C(NN=C1CCCCCCCCCCC1)c1cccnc1	1%	5%	6%	1%	35	18%
CCCOc1c(Br)cc(C(=O)OCc2cc(=O)n3ccsc3n2)cc1OC	0%	-3%	nt	5.8µM*	8	10µM*
CCC1=[N+](CC(=O)c2ccc(C)cc2)CCn2cccc21	-15%	-9%	?	4.1µM*	-3	5.2µM*
CCOc1ccccc1NS(=O)(=O)c1ccc2c(c1)n(C)c(=O)c(=O)n2C	12%	7%	-6%	-7%	-3	-2%
Cc1oc2c(C)c3oc(=O)c(CCC(=O)N4CCCCC4)c(C)c3cc2c1C	nt	nt	nt	15µM*	nt	10µM*
CCOC(=O)c1cc(C(=O)OCC)c2ccccn2c1=O	2%	13%	10%	?	-14	18µM*
CCCCN1C2CCCC1CC(NC(=O)c1cccc(Cl)c1)C2 (stereo not given)	12%	-3%	-7%	?	0	23µM*
CCOC(=O)C1=CN(CC)S(=O)(=O)NC1c1ccc2ccccc2c1 (stereo not given)	-7%	2%	0%	1%	21	-29%
